Compound activity (PubChem BioAssay)
Efflux pump inh: inhibitors of Candida efflux pumps in yeast, primary screen, S. cerevisiae, Nile Red, multiplex | S. cerevisiae Candida pump triplex | inhibition, % at 10 µM | actives 0.44% (n = 330,000) | AID 485275, 2010;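 active = plate passing quality check with inhibition over a set limit, or well fluorescence over plate mean plus 4 SD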;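 also: Nile Red retained in pooled yeast measured as flow cytometry median fluorescence; 0% = buffer negative control and 100% = Enniatin B positive control; higher means more Nile Red kept so more efflux inhibition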
Calb FLC: C. albicans growth inhibition with fluconazole, primary screen, CaCi-2 strain, Alamar Blue fluorescence. C. albicans CaCi-2 (fluconazole-resistant clinical isolate) + fluconazole, 48 h. growth inhibition, % (concentration not given with the values). actives 0.57% (n = 300,000);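 active = growth inhibition above about 58% in most replicates, limit read from the data, passing the limit was not always enough; inconclusive = exactly half the replicates above a set limit; inactive = most replicates below a set limit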;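 also: all wells also contain fluconazole at 8 µg/ml as a sub-toxic cotreatment; 0% = median of DMSO wells and 100% = median of geldanamycin control wells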
KCC2 mod: KCC2 cotransporter modulators, thallium flux, primary screen, cell-based, HEK293 KCC2, FluoZin-2 fluorescence, MLSMR. Solute carrier family 12 member 5 (Homo sapiens), Q9H2X9. KCC2 cells, thallium flux FluoZin-2 fluorescence. B-score of Tl+ flux slope (higher = more flux/activation; lower = inhibition) at 10 µM. actives 2.2% (n = 190,000);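 active = thallium flux slope and its plate-corrected score both differing from the plate sample mean at a set confidence after two filtering rounds, in either direction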;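 also: slope of fluorescence scaled to starting intensity during 10 to 20 s after thallium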
PHOSPHO1 block: PubChem AID 1565; recombinant PHOSPHO1, absorbance phosphatase assay; actives 1.1% (n = 290,000); inhibition, % at 13.3 µM; in the data active = inhibition above about 60%
Target sequence (Q8TCT1 whole entry, looked up): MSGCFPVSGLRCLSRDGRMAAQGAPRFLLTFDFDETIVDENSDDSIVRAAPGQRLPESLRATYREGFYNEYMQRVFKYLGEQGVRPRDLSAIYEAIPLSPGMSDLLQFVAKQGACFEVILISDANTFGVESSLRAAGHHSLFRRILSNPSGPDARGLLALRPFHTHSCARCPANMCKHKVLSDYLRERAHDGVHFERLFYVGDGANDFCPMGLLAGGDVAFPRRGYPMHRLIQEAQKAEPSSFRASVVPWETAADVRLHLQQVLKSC
Cardio protect: cardioprotection against H2O2-induced cell death, primary screen, uHTS, H9c2 cells, ATPLite luminescence; H9c2 cardiomyocytes, H2O2 injury protection, 2 h; protection from H2O2 cell death, % at 20 µM; actives 0.63% (n = 360,000);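 active = compounds giving at least 50% protection of heart cells from peroxide-induced death in the single-dose screen, raw or plate-pattern-corrected value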;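 also: 0% = DMSO wells with peroxide and 100% = DMSO wells without peroxide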
Active calls of the source: *; i = inactive; ? = inconclusive; · = not tested or not shown. This is a sample that favours compounds with a hit; in the whole collection about 3.3% have one here.

SMILES | Efflux pump inh | Calb FLC | KCC2 mod | PHOSPHO1 block | Cardio protect
COc1ccc(-c2csc(NC(=O)CN3C(=O)C4CCCCC4C3=O)n2)cc1OC (configuration not stated) | 0 | 21 | · | -2 | 11
CC(On1nnc2ccccc21)C(=O)N1CCN(Cc2ccccc2)CC1 (configuration not stated) | 0 | -15 | -0.7 | 80* | 1
Cc1ccc(S(=O)(=O)NCCC(=O)NCC(c2cccs2)N2CCOCC2)cc1 (configuration not stated) | 0 | -4 | · | · | -2
COc1ccc(C(=O)Nc2ccccc2C(=O)Nc2ccccc2C(=O)O)cc1 | 0 | 81* | · | 29 | -16
C[N+](C)(C)C/C=C1/COCO1 | 0 | 5 | -0.089 | 90* | 8
Cn1cc(C(=O)c2ccc(Cl)cc2Cl)cc1C(=O)N/N=C(\N)COc1ccc(Cl)cc1Cl | 0 | -5 | · | 7 | 86*
Cc1nc2ccccc2c2oc(C(=O)Nc3ccc4c(c3)OCCO4)cc12 | 0 | -5 | · | 7 | 100*
Cc1ccccc1NNC(=O)C(=O)NNc1ccccc1C | 0 | -15 | 0.022 | 68* | -3
CCOc1ccc(N2CSC3=C(C#N)C(c4ccco4)CC(=O)N3C2)cc1 (configuration not stated) | 0 | -6 | -0.00064 | 94* | 1
O=C(CCCN1C(=O)C(c2ccccc2)Oc2cccnc21)Nc1ccccc1Cl (configuration not stated) | 0 | -20 | · | 24 | -4
CSc1ccccc1-c1n[nH]c(=S)o1 | · | 8 | -0.038 | 45 | -2
Cc1ccc(-c2n[nH]c(=S)n2/N=C/c2ccc(C)s2)cc1 | 0 | 30 | 5.6* | 45 | -5
COc1ccc(-c2cc(C(=O)NCc3cccc(Cl)c3)[nH]n2)c(C)c1 | · | · | · | · | 1
CN(CC(=O)Nc1ccc(Cl)c(C(F)(F)F)c1)C(=O)CCCc1nc2ccccc2c(=O)[nH]1 | 0 | · | · | · | 37
S=c1[nH]nc(CSc2nc3ccccc3s2)n1Cc1ccccc1 | 0 | -1 | -1.8 | 98* | 5
O=C(COC(=O)c1ccc2c(c1)OCCO2)NCCc1ccccc1 | 0 | · | · | · | -4
COc1ccccc1NC(=O)c1ccc(NC(=O)Cc2n[nH]c(=O)c3ccccc23)cc1 | 0 | -1 | -0.95 | 12 | 70*
O=C(O)c1ccc2c(c1)[C@@H]1C=CC[C@@H]1[C@H](c1ccccn1)N2 | 0 | 110* | 0.45 | · | 0
CCOC(=O)N1CCC2(CC1)NC(=O)c1ccccc1N2 | · | · | · | · | 6
CC(NC(=O)C1CCCN(C(=O)c2ccc(Cl)cc2)C1)c1cccc(C(F)(F)F)c1 (configuration not stated) | 0 | · | · | · | 1
Cc1ccc(-n2cccc2C(=S)N=P(N(C)C)(N(C)C)N(C)C)cc1 | 0 | 3 | -0.25 | 67* | -15
N#CC1=C(N)Oc2c(ccc3ccccc23)C1c1cccs1 (configuration not stated) | 0 | 3 | -1.3 | 93* | ·
S=c1[nH]nc(C2COc3ccccc3O2)o1 (configuration not stated) | 0 | -13 | -6.9* | 96* | 12
O=c1c2c3nc4ccccc4nc3n(CC3CCCO3)c2ncn1CCc1ccccc1 (configuration not stated) | 0 | 4 | -0.74 | 15 | 39
CCn1cc(C(=O)N2CCN(c3ccc(OC)cc3)CC2)c(=O)c2cc(S(=O)(=O)N3CCOCC3)ccc21 | 0 | -1 | · | 4 | -2
SMILES | Efflux pump inh | Calb FLC | KCC2 mod | PHOSPHO1 block | Cardio protect
CCc1ccc(NC(=O)NNC(=O)c2cc3ccccc3cc2O)cc1 | 0 | ? | · | 14 | 5
Cc1ccc(-n2c(Cc3cccn3C)nnc2SCC(=O)N2CCN(c3ccccc3)CC2)cc1 | 0 | 7 | · | 77* | 4
Cc1ccc(NC(=O)CCC(=O)N/N=C/c2cc([N+](=O)[O-])ccc2O)cc1 | 0 | 6 | -0.41 | -16 | 64*
CCn1nc(C(=O)OCC(=O)NC(C)C)c2ccccc2c1=O | 0 | -14 | 0.27 | 24 | -5
COc1ccc(NC(=S)NNC(=O)C(C)n2nc(C)c([N+](=O)[O-])c2C)cc1 (configuration not stated) | 0 | -21 | 0.59 | 68* | 5
C/C(=N\Nc1ccc(F)cc1F)c1ccc(F)cc1 | 0 | -11 | -1.3 | -23 | ·
O=C(Nc1ccc(F)c(Cl)c1)NC1CC1 | 0 | 83* | 0.26 | 30 | 12
N#Cc1cc(C(=O)c2ccccc2O)cn(-c2nccs2)c1=O | 0 | 11 | i | 0 | 6
O=c1c2ccccc2nc(/C=C/c2ccc([N+](=O)[O-])cc2)n1CCCO | 0 | 16 | -0.38 | 2 | 21
CN(c1ccccc1)S(=O)(=O)c1cccc(C(=O)OCC(=O)NCc2ccco2)c1 | 0 | -3 | -1.3 | 66* | 12
CCn1nc(C(=O)OCC(=O)NCCN2C(=O)CSC2=O)c2ccccc2c1=O | 0 | -3 | 0.039 | 72* | 6
C[C@H]1CCC(=O)N([C@H](COc2ccccc2)Cc2ccccc2)CC1 | 0 | -4 | · | -24 | -3
Cc1scc(C(=O)N/N=C/c2ccc([N+](=O)[O-])o2)c1C | 0 | 90* | · | 37 | -7
Cc1ccc2[nH]c(=O)c(C3C(C#N)=C(N)Oc4c3ccc3cccnc43)cc2c1 (configuration not stated) | 0 | 99* | · | 83* | 64*
CCN(CC)c1ccc(C(=O)NNC(=O)C2CCN(c3ncnc4sc(C)c(C)c34)CC2)cc1 | · | · | · | · | 7
CC[C@@]1(C(=O)OC)N[C@H](CN(C)C(=O)c2ccc(C)cc2)[C@@H]2C(=O)N(C)C(=O)[C@@H]21 | 0 | · | · | · | -2
CCOc1ccc(-n2c(-c3ccc(Br)cc3)c[n+]3c2CCCCC3)cc1 | 0 | 103* | -0.44 | -18 | -18
COc1cccc(-c2nnn(CC(=O)N(CC(C)C)C3CCS(=O)(=O)C3)n2)c1 (configuration not stated) | 0 | · | · | · | 2
O=C(CC[C@H]1O[C@@H](n2cnc3c(NC(=O)c4ccccc4)ncnc32)[C@H](O)[C@@H]1O)NCCCN1CCOCC1 | · | · | · | · | 8
COc1ccccc1C(=O)Nc1ccnn1C1CCN(Cc2ccn[nH]2)CC1 | 3 | 3 | · | 38 | 2
Cc1cccc(C(=O)OCC(=O)Nc2c(C)n(C)n(-c3ccccc3)c2=O)c1 | 0 | · | · | · | -4
CCCCOc1ccc(C(=O)NNC(=S)NC(=O)CC)cc1 | 0 | 87* | 36* | -30 | 44
N#Cc1c(-c2ccco2)c2c([nH]c1=S)CCCC2 | 0 | 15 | · | 62* | 1
CC(=O)/C(=N\Nc1ccccc1)Sc1cccc2cccnc12 | 1 | -4 | -2.1 | -21 | -10
CN(CC(=O)Nc1ccc(Cl)c(Cl)c1)C(=O)CNC(=O)C1CCCCC1 | 0 | · | · | · | -3
CC(NC(=O)c1ccc(C(F)(F)F)cc1)C(c1ccccc1)N1CCOCC1 (configuration not stated) | 0 | -3 | -0.83 | 63* | -4
CC1=C/C(=N\NC(=S)NCCc2ccccc2)CC(C)(C)C1 | 0 | 96* | 0.93 | 34 | -15
CNC(=S)N/N=C(\C)c1ccc(Cl)s1 | 0 | -36 | 13* | 20 | -5
Fc1ccc(C2NC(=S)NC3=C2N2CCC3CC2)cc1 (configuration not stated) | 0 | -2 | -0.0016 | 76* | -1
